Screens as filed in PubChem.
Peg3 promoter = Peg3 promoter-driven luciferase inhibitors, primary screen, cell-based, HeLa, luciferase luminescence; hit rate 1.7% among 360,000; inhibition, % at 20 µM; HeLa PEG-Prom luciferase reporter, overnight;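 active = inhibition of at least 50% at 20 µM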
CF NFkB block = inhibitors of PAF-induced NF-kB signaling, primary screen, cell-based, GFP fluorescence, uHTS | hit rate 0.86% among 360,000 | inhibition, % at 5 µM | AID 588850, 2011 | KKLEB NF-kB-GFP reporter, GFP fluorescence overnight;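 active = at least 50% inhibition at 5 µM, scaled per plate between neutral and stimulator controls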;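 also: PAF is a Pseudomonas aeruginosa culture filtrate used as stimulus; plate controls were PAF-stimulated DMSO wells for no effect and unstimulated DMSO wells for full effect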
HIF-2a inh = HIF-2a reporter inhibitors, primary screen, luminescence, 786-0 RCC cells | 786-0 RCC cells HIF-2a reporter, luciferase luminescence, overnight | inhibition, % at 18.8 µM | hit rate 0.72% among 360,000 | AID 624352, 2012;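 active = inhibition of the luminescence signal of 40% or more relative to plate controls, in a single-dose primary screen at 18.75 µM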
B2AR ag = beta2AR agonists driving receptor internalization, primary screen, cell-based, FAP fluorogen, flow cytometry; response, % (test concentration not listed); Beta-2 adrenergic receptor (Homo sapiens), P07550; hit rate 0.43% among 340,000; Am2.2-beta2AR cells;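 active = response above a set limit, near 3 SD of response in nonfluorescent compounds, cut at about 42% in these data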
Target sequence (P07550 whole entry, looked up): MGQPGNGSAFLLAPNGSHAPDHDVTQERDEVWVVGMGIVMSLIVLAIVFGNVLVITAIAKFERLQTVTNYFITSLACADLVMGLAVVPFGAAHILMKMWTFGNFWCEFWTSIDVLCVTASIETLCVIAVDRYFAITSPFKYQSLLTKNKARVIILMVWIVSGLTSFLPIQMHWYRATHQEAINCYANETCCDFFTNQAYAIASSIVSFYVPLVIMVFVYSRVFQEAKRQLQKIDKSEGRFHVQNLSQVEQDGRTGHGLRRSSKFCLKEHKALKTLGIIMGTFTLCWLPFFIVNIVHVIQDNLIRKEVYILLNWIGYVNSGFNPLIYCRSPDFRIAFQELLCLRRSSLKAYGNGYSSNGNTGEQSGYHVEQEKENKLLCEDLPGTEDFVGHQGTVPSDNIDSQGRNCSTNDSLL
MITF TRPM1 inh = inhibitors of MITF-dependent TRPM1 promoter reporter, primary screen, cell-based, SK-MEL-5, single point, luciferase; inhibition, % at 12.5 µM; hit rate 0.83% among 330,000; SK-MEL-5 TRPM1 promoter luciferase, 24 h;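 active = mean inhibition across replicates of 60% or more, whatever share of single replicates reaches that level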
KKLEB cytotox = cytotoxicity in KKLEB CF airway cells, primary screen, cytotoxicity control for CF NF-kB inhibitor project, cell-based, uHTS, fluorescence assay plates | KKLEB CF airway cells viability, ATPlite luminescence, overnight; active compounds read low; cells stimulated with P. aeruginosa culture filtrate | activity change (cytotoxicity), % at 5 µM | hit rate 0.36% among 360,000;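 active = corrected activity change at or below -50% at 5 µM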
The depositor's hits bear a star; / = not tested or not shown. An excerpt weighted towards active compounds, which were near 2.8% of everything screened.

SMILES	Peg3 promoter	CF NFkB block	HIF-2a inh	B2AR ag	MITF TRPM1 inh	KKLEB cytotox
CC(C)C(=O)Nc1ccc(C(=O)N/N=C/c2cc(Br)cc(Br)c2O)cc1	58.3*	12.6	12.9	-2.5	17.1	-4.3
CCCCCCCCCCCCCCC[C@@H](O)[C@@H](N)CO	51.5*	0.2	16.2	36.4	28.9	-22.7
CCc1nc2ccc(C(=O)N3CCN(C(=O)c4ccco4)CC3)cn2c1N(CC)CCOC	5.0	-22.9	-2.2	/	/	14.3
COc1ccc(/C=C2/SC(=S)N(CCCC(=O)Nc3cccc(O)c3)C2=O)cc1	-53.1	-17.2	55.7*	14.9	8.3	1.1
Cc1ccc(NC(=O)c2ccccc2NS(=O)(=O)c2ccc(F)cc2)cc1S(=O)(=O)N1CCCCC1	52.5*	48.0	11.4	7.5	30.5	-25.5
O=C(COC(=O)c1cc([N+](=O)[O-])ccc1Cl)NC1CCCC1	5.9	-10.7	16.8	-4.4	-19.3	-1.8
Cc1c(N2C(=O)/C(=C\c3ccccc3O)SC2=S)c(=O)n(-c2ccccc2)n1C	16.9	-14.7	4.7	11.1	21.6	14.4
CN(C)c1ccc(C(=O)c2ccc(N(C)C)c3ccccc23)cc1	-218.3	54.9*	-179.5	19.2	40.1	-2.1
CCn1c(=N)n(CC(=O)c2ccc(Cl)c(Cl)c2)c2ccccc21	98.8*	8.0	-135.5	8.4	-4.5	14.0
COc1cccc(/C=C/c2ccc3cccc(O)c3n2)c1OC	89.8*	-63.2	-313.3	15.0	-14.6	-23.3
CCCCN(C=O)c1c(CC)nc2ccc(C(=O)NCCc3c[nH]c4ccccc34)cn12	2.7	2.6	4.0	/	/	-6.8
Cc1ccc2c(N)c(C)ccc2c1	8.1	-10.4	-30.8	-0.8	-14.3	7.8
CC(C)c1ccc(NC(=O)Nc2nc(C(N)C(C)C)cs2)cc1 (stereo unspecified)	95.8*	7.9	-10.1	/	/	-13.4
CCN(CC)C(=O)CSc1nnc2nnc3cc(Cl)ccc3n12	-8.2	3.8	12.2	-14.0	72.5*	-5.7
CCc1ccc(C(O)(CC(C)C)C(CN2CCOCC2)c2ccccc2)cc1 (stereo unspecified)	53.9*	2.3	13.7	9.5	24.8	7.6
CCc1ccc(/C=C2\SC(=S)N(CCCC(=O)Nc3ccccc3C(=O)O)C2=O)cc1	33.8	19.2	81.3*	-2.2	9.8	1.3
COc1cccc(CNc2nc3cc(-c4ccc(OC)cc4C)sc3c(=O)n2C)c1	-5.3	-4.9	-97.9	/	/	-1.6
CCC(Sc1nc2ccncc2[nH]1)C(=O)Nc1ccc(C)c(Cl)c1 (stereo unspecified)	85.3*	-8.9	11.2	0.3	14.3	0.1
CNC(=O)C[C@H]1C(=O)N(CCc2ccccc2)C[C@@H]1C	-11.8	-2.1	-7.5	/	/	4.7
CN1OC[C@@H]2CN(C(=O)CCc3ccccc3)[C@H](c3ccccc3Br)C[C@@H]21	4.3	-11.0	5.3	/	/	4.0
CC1(C(=O)NS(=O)(=O)c2cccc(C#N)c2)CCN1C(=O)Cc1ccccc1Cl (stereo unspecified)	-1.4	-19.4	7.9	/	/	5.8
O=C(COc1ccccc1)N(Cc1cccc(F)c1)C1CCS(=O)(=O)C1 (stereo unspecified)	12.8	0.1	8.0	0.2	-0.4	0.7
Nc1nc(Cl)cc(N2CCC(c3cc(-c4ccc(Cl)cc4)n[nH]3)CC2)n1	21.6	-7.3	12.2	6.9	65.2*	4.8
COc1ncnc2c1ncn2CCCNCc1ccc2c(c1)OCO2	6.9	8.6	-1.5	/	/	6.2
Cc1cc(O)c(-c2cc(O)c(C)cc2O)cc1O	69.6*	-3.4	16.4	34.6	25.4	-6.3
O=C(O)C(c1ccccc1)N1CCCCC1 (stereo unspecified)	2.3	7.4	9.1	3.6	-0.4	0.1
